Measured values from PubChem BioAssay (NCATS).
Where “and” joins values, the source holds several entries; their conditions need not be identical. Identical values can stand only once. Inconclusive results are not listed. Values without a mark were called inactive. Calls of active or inactive are those of the source. Calls follow the shape of the dose curve; as a rule, active = well fitted inhibition curve with a large enough effect; inconclusive = small, poorly fitted or top-dose-only effect; inactive = flat fitted curve, though single readings scatter. Where a SMILES comes first, the peptide text is derived from it. [ ]: non-standard residue; d: D form. pGlu = O=C1CC[C@@H](C(=O)O)N1; Thz = O=C(O)[C@@H]1CSCN1

The molecules below were run against Voltage-gated inwardly rectifying potassium channel KCNH2 (Homo sapiens) (UniProt Q12809) (assay: qHTS Assay for Small Molecule Inhibitors of the Human hERG Channel Activity (AID 588834;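 also: lower thallium flux fluorescence means stronger hERG block; nearly all actives have a fitted effect of over 50% in size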; as to activity change, negative = inhibition: top concentration of the series differs between compounds)). Settings: U2OS BacMam hERG, FluxOR thallium flux fluorescence; series mostly up to 46.1 µM; activity change, negative = inhibition: at the top concentration.
Procedure, shortened: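 Thallium serves as surrogate for K+ influx through BacMam-delivered hERG in U2OS cells. Compounds are added for about 10 minutes after dye loading; stimulation buffer then starts flux, monitored kinetically on FDSS.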
% is scaled to controls: 0 for no effect and ±100 for the full control effect; potency is read from the fitted curve at half-maximal effect.

Chain of Voltage-gated inwardly rectifying potassium channel KCNH2 (Homo sapiens) (Q12809 whole entry, looked up): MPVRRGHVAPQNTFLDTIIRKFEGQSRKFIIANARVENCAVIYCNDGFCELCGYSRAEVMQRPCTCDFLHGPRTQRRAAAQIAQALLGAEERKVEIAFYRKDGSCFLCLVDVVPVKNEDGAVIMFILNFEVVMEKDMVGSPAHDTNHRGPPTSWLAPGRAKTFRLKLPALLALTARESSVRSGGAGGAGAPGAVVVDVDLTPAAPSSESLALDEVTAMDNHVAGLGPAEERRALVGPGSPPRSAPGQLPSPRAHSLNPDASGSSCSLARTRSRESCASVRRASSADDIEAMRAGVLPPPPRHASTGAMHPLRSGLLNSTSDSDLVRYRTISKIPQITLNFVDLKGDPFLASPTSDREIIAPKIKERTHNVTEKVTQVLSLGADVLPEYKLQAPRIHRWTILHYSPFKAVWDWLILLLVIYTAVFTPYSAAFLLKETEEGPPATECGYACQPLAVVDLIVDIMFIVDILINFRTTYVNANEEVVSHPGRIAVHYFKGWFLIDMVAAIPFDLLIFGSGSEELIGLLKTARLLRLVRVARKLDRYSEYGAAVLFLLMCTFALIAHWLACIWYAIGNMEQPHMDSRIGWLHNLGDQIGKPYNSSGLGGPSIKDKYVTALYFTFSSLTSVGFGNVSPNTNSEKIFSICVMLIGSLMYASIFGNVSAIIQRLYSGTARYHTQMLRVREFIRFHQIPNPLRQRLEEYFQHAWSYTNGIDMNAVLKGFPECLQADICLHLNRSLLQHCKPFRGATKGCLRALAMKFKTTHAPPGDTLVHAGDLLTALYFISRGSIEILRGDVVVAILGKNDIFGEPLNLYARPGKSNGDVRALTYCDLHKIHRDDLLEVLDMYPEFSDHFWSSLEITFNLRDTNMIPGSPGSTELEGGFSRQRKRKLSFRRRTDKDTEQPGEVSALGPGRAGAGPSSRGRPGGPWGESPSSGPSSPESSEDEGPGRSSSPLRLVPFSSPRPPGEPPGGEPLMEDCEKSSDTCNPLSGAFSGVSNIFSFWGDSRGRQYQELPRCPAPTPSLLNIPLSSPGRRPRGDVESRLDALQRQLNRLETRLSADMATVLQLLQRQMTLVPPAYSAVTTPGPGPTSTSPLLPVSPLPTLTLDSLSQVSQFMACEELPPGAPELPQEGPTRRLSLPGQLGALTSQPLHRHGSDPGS

Row | Compound | activity change, negative = inhibition | Potency
1 | O=C(O)[C@H](CC(=O)N1C[C@H]2CCCC[C@H]2C1)Cc1ccccc1 | 10.6% | 
2 | NCCCCCCCCCCN | 0.747% | 
3 | COc1cc2c3cc1Oc1cc(ccc1O)C[C@@H]1c4c(cc(OC)c(O)c4Oc4ccc(cc4)C[C@@H]3N(C)CC2)CC[N+]1(C)C | -2.88% | 
4 | CCCCCCCCCCCCCCCCCC(=O)NCC(COP(=O)([O-])OCC[N+](C)(C)C)OCC (stereo not given) | 17% | 
5 | N[C@@H](CC(=O)O)C(=O)O | -0.855% | 
6 | CC[C@H]1OC(=O)[C@H](C)C(=O)[C@H](C)[C@@H](O[C@@H]2O[C@H](C)C[C@H](N(C)C)[C@H]2O)[C@](C)(OC)C[C@@H](C)C(=O)[C@H](C)[C@H]2N(CCCCn3cnc(-c4cccnc4)c3)C(=O)O[C@]12C |  | inactive
7 | CC(=O)O[C@H]1C[C@@]2(C)[C@@H](C[C@@H](O)[C@H]3[C@@]4(C)CC[C@@H](O)[C@@H](C)[C@@H]4CC[C@@]32C)/C1=C(\CCC=C(C)C)C(=O)O | 9.39% | 
8 | O=C(O)/C=C/C(O)c1ccc(Cl)cc1 (stereo not given) | 6.73% | 
9 | O=C1CC[C@@H](C(=O)N2CSC[C@H]2C(=O)O)N1 ([pGlu]-[Thz]-OH) | 3.05% | 
10 | N#C/C(=C\c1c[nH]c2ccccc12)C(=O)c1ccc(O)c(O)c1 | 15.9% | 
11 | [O-][n+]1ccccc1SSc1cccc[n+]1[O-] | 40.4% | 
12 | CN1CC(=O)N/C1=N/C(=O)Nc1cccc(Cl)c1 | 10.7% | 
13 | C#CC1(O)CC[C@H]2[C@@H]3CCC4=CCCC[C@@H]4[C@H]3CC[C@@]21C (stereo not given in full) | -13.3% [at 20.6 µM] | 
14 | C[N+](C)(C)CCOP(=O)(O)OP(=O)([O-])OC[C@H]1O[C@@H](n2ccc(N)nc2=O)[C@H](O)[C@@H]1O | 0.28% | 
15 | NC(=O)C(=O)O | 11.1% | 
16 | COc1cc2c(CCNC(C)=O)c[nH]c2cc1Cl | 8.61% | 
17 | COC1=C(OC)C(=O)c2ccccc2C1=O | -10.5% | 
18 | CCOC(=O)c1ccccc1O | 3.71% | 

Row | Compound | activity change, negative = inhibition | Potency
19 | NCCCS(=O)(=O)O | 20.7% | 
20 | CC1(C)S[C@@H]2[C@H](NC(=O)[C@H](NC(=O)N3CCN(S(C)(=O)=O)C3=O)c3ccccc3)C(=O)N2[C@H]1C(=O)O | 19.4% | 
21 | C=CCN1C(=O)C(CC(C)C)NC1=S (stereo not given) |  | inactive
22 | O=C(/C=C/c1ccc(O)cc1)c1ccc(O)cc1O |  | 3.98 µM (active)
23 | COc1cc(/C=C/C(=O)N2CCN(CC(=O)N3CCCC3)CC2)cc(OC)c1OC | 16.8% | 
24 | Cc1ccc(O)c(-n2nc3ccccc3n2)c1 | 1.75% | 
25 | O=C(O)c1cc([N+](=O)[O-])ccc1NCCCc1ccccc1 | 10.3% | 
26 | COc1cc(C(O)CO)ccc1OS(=O)(=O)O (stereo not given) | -15.4% | 
27 | CN(C)[C@@H]1C(=O)C(C(=O)NCN2CCCC2)=C(O)[C@@]2(O)C(=O)C3=C(O)c4c(O)cccc4[C@@](C)(O)C3C[C@@H]12 (stereo not given in full) |  | inactive
28 | CC(C)(C)NCC(O)COc1nsnc1N1CCOCC1 (stereo not given) | 4.89% | 
29 | C[C@@H](NC(=O)/C(C#N)=C/c1ccc(O)c(O)c1)c1ccccc1 | -3.94% | 
31 | CN(C)CCn1nnnc1SCC1=C(C(=O)O)N2C(=O)[C@@H](NC(=O)Cc3csc(N)n3)[C@H]2SC1 | 12.9% [at 20.6 µM] | 
32 | Cc1cc(NC(=O)Nc2ccc3c(ccn3C)c2)sn1 | 17.7% | 
33 | O=C1C(SCCO)=C(SCCO)C(=O)c2ccccc21 | 11.5% | 
34 | NO | -3.71% | 
35 | O=C(O)COc1ccc(C(=O)c2cccs2)c(Cl)c1Cl |  | inactive
